Compound activity (PubChem)
Compounds with a hit are over-represented: about 22% of the library has one in this group of screens.
CYP2C19 inh: blocks human cytochrome P450 2C19 | inhibition, % at 5 µM | CYP2C19 Supersomes, luciferin-H EGE luminescence, 30 min | AID 778 | 96,000 tested, 21% active;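 active = CYP2C19 inhibition above a set limit at 5 µM in the primary screen, cut at about 50% in these data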;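 note: plate controls were negative control wells for no effect and 2.5 mM tranylcypromine positive control for full effect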
Measles CPE: protection of cells from measles virus. protection (pct of control), % at 4 µM. Measles virus-infected cells, CPE protection, absorbance. 140,000 tested, 1.5% active; in the data active = protection mostly above about 24%, no sharp cut-off; inactive = mostly below about 26%
CYP2C9 inh: human CYP2C9 inhibition | AID 777 | P11712 | CYP2C9 Supersomes, luciferin-H conversion, luminescence | inhibition, % at 5 µM | 96,000 tested, 20% active;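 active = blocking of liver enzyme CYP2C9 beyond about 50% at 5 µM, limit read from the data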
Target sequence (P11712 whole entry, looked up): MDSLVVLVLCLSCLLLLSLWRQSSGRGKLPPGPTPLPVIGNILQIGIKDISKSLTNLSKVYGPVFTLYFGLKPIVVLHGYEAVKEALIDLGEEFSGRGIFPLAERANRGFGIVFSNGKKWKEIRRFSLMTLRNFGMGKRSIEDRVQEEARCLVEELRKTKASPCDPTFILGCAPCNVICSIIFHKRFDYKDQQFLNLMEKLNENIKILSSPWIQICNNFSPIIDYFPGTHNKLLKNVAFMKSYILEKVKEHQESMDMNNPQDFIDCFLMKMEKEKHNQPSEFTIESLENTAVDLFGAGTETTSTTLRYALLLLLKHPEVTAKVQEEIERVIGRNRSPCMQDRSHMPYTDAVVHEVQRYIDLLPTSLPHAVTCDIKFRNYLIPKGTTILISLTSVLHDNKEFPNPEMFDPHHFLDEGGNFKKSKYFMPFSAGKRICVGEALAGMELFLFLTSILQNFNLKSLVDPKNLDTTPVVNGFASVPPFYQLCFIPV
CYP2C19 activ: activators of human cytochrome P450 2C19 | P33261 | recombinant CYP2C19, luciferin-H EGE luminescence; hits give high values; 0 = fully inhibited enzyme, 1 = untreated enzyme | activation factor at 5 µM | 96,000 tested, under 10 active | AID 1025;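 active = activation factor of at least 2 at 5 µM in the primary screen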;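 note: 0 = wells with 2.5 mM tranylcypromine and 1 = vehicle-only wells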
CYP2C9 act: CYP2C9 (human) activation; P11712; recombinant CYP2C9, luciferin-H conversion, luminescence; hits give high values; factor 1 = untreated enzyme, 0 = blocked; activation factor at 5 µM; 96,000 tested, 1.4% active; AID 1024;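 active = activation factor of 2 or more for CYP2C9 at a 5 µM dose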;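 note: 0 = sulfaphenazole-blocked wells and 1 = vehicle-only wells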
Numbers without * were called inactive.

Screening CCCCCCCCNC(=O)CCNC(=O)c1ccc(C(C)(C)C)cc1 returned CYP2C19 inh 55*, Measles CPE 2, CYP2C9 inh 52*, CYP2C19 activ 0.4 and CYP2C9 act 0.5.
For CCOC(=O)/C=c1\s/c(=C\c2c(OC)ccc3ccccc23)c(=O)n1CC(=O)NCC1CCCO1 (configuration not stated) the results were CYP2C19 inh 57*, Measles CPE 3, CYP2C9 inh 41, CYP2C19 activ 0.4 and CYP2C9 act 0.6.
`NC(N)=NC(N)=NCCc1ccccc1` gave Measles CPE 43.
O=S(=O)(c1ccccc1)C1(S(=O)(=O)c2ccccc2)CCCC1 was read as CYP2C19 inh 98*, Measles CPE 11, CYP2C9 inh 58*, CYP2C19 activ 0 and CYP2C9 act 0.4.
COc1ccc(S(=O)(=O)N(C)Cc2cccs2)cc1Br was read as CYP2C19 inh 96*, Measles CPE 17, CYP2C9 inh -36, CYP2C19 activ 0 and CYP2C9 act 1.4.
Screening Cc1nn(C)cc1CNC(=O)Nc1cccc(Cl)c1 returned CYP2C19 inh 28, Measles CPE 4, CYP2C9 inh -27, CYP2C19 activ 0.7 and CYP2C9 act 1.3.
O=C(CN1C(=O)COc2ccc(Cl)cc21)Nc1ccc2c(c1)OCCO2 was read as CYP2C19 inh 22, Measles CPE 5, CYP2C9 inh 32, CYP2C19 activ 0.8 and CYP2C9 act 0.7.
COc1ccc(/C=N/NC(=O)Nc2cccc3nsnc23)cc1 was read as Measles CPE 9.
Screening O=C(COc1ccccc1)NCC(=O)N/N=C/c1ccco1 returned Measles CPE 8.
Screening OCCNCc1cc(Br)ccc1OCc1ccccc1 returned Measles CPE 32*.
`CSC1=NC(NCCCO)c2c(sc3c2CC(C)(C)OC3)N1` (configuration not stated) gave CYP2C19 inh -11, Measles CPE 7, CYP2C9 inh 16, CYP2C19 activ 1.1 and CYP2C9 act 0.8.
`c1ccc(Nc2nc(-c3ccncc3)nc3ccccc23)cc1` gave Measles CPE 22.
CC(C)(C)c1nc(SCC(=O)NCc2ccco2)c2ccccc2n1 was read as CYP2C19 inh 94*, Measles CPE 6, CYP2C9 inh 65*, CYP2C19 activ 0.1 and CYP2C9 act 0.3.
For COC(=O)C1=C(C)N(CCc2ccc(OC)c(OC)c2)C(=O)/C1=C\N(C)C the results were CYP2C19 inh 14, Measles CPE 7, CYP2C9 inh 3, CYP2C19 activ 0.9 and CYP2C9 act 1.
O=C(O)C1CSC(CCc2ccccc2)N1 (configuration not stated) was read as CYP2C19 inh 9, Measles CPE 38, CYP2C9 inh -7, CYP2C19 activ 0.9 and CYP2C9 act 1.1.
CSC1=NCCN1C(=O)Cc1ccc(Cl)cc1 was read as CYP2C19 inh 57*, Measles CPE 18, CYP2C9 inh 27, CYP2C19 activ 0.4 and CYP2C9 act 0.7.
COc1cc(/C=N/NC(=O)CN2CCCCC2)ccc1OCc1ccc(Br)cc1 was read as Measles CPE 12.
`COCc1cc(Sc2ccc(Cl)cc2)nc(-c2ccccc2)n1` gave CYP2C19 inh -7, Measles CPE 4, CYP2C9 inh -6, CYP2C19 activ 1.1 and CYP2C9 act 1.1.
Screening Cc1[nH]nc2c1C(c1cccc(O)c1)C1=C(CC(C)(C)CC1=O)N2 (configuration not stated) returned CYP2C19 inh -1, Measles CPE 4, CYP2C9 inh 32, CYP2C19 activ 1 and CYP2C9 act 0.7.
Screening O=C(Nc1ccc(Oc2ccc(Cl)cc2)cc1)c1ncn[nH]1 returned CYP2C19 inh 54*, Measles CPE 6, CYP2C9 inh 3, CYP2C19 activ 0.5 and CYP2C9 act 1.
Screening O=C(c1ccc2c(c1)OCO2)N(Cc1cccs1)C1(C(=O)NC2CCCCC2)CCCCC1 returned Measles CPE 7.
Screening Cc1ccc(CSCCNS(=O)(=O)c2ccc(C)cc2)cc1 returned Measles CPE 6.
For CCC(OC(=O)c1cccs1)C(=O)NCc1ccco1 (configuration not stated) the results were CYP2C19 inh 83*, Measles CPE 17, CYP2C9 inh 44, CYP2C19 activ 0.2 and CYP2C9 act 0.6.
`COc1cc(OC)c(NC(=S)Nc2cc(Cl)cc(Cl)c2)cc1Cl` gave Measles CPE 26.
CSC(=NC#N)N1CCN(c2ccccc2)CC1 was read as CYP2C19 inh 51*, Measles CPE 3, CYP2C9 inh -4, CYP2C19 activ 0.5 and CYP2C9 act 1.
`N#Cc1ccc(-c2ccc(OCC(=O)NCCc3ccccc3)cc2)cc1` gave Measles CPE 9.
For CCCC(=O)Nc1ccccc1NC(=O)c1cc(OC)c(OC)c(OC)c1 the results were CYP2C19 inh 1, Measles CPE 3, CYP2C9 inh 71*, CYP2C19 activ 1 and CYP2C9 act 0.3.
COC(=O)C1=CC(C(=O)c2cccs2)=NN(c2ccc(OC)cc2)C1C(=O)OC (configuration not stated) was read as Measles CPE 4.
`O=[n+]1c2c(n([O-])c3ccccc31)CCCC2` gave CYP2C19 inh 0, Measles CPE 5, CYP2C9 inh 23, CYP2C19 activ 1 and CYP2C9 act 0.8.
For c1ccc(CSc2n[nH]c(-c3ccco3)n2)cc1 the results were CYP2C19 inh 61*, Measles CPE 14, CYP2C9 inh 17, CYP2C19 activ 0.4 and CYP2C9 act 0.8.
COc1ccc(CCSc2nnc(C3CCCCC3)n2N)cc1 was read as CYP2C19 inh 58*, Measles CPE 5, CYP2C9 inh 52*, CYP2C19 activ 0.4 and CYP2C9 act 0.5.
For Cc1cc2c(cc1C)N(CC(=O)N1CCCC1)C(=O)CC(c1ccccc1)=N2 the results were CYP2C19 inh 35, Measles CPE 8, CYP2C9 inh 68*, CYP2C19 activ 0.7 and CYP2C9 act 0.3.
